Screens as filed in PubChem.
The list is not random: actives were taken first. Their share in the collection is about 5.7%.
JMJD2A Tudor inh: blocks the human JMJD2A Tudor domain | O75164 | AlphaScreen JMJD2A-Tudor / H3K4me3 peptide binding | Potency, µM (highest dose often 114 µM), inactives show top-dose activity change, negative = inhibition, actives largely listed as inhibitors | 390,000 tested, 4.4% active; note: potency is the fitted concentration of half-maximal effect; % is set by controls: 0 for no effect and ±100 for the full control effect; nearly all actives have a fitted effect of over 50% in size
KDM4E inh: inhibitors of human JMJD2E histone demethylase; AID 2147; Potency, µM (doses to about 57.1 µM), for the others: top-dose activity change, negative = inhibition, hits mostly inhibitors; 230,000 tested, 1.6% active; JMJD2E catalytic domain, FDH-coupled NADH fluorescence (FDH is formaldehyde dehydrogenase); active = well fitted inhibition curve with a large enough effect, not every such curve was filed as active; inconclusive = small, poorly fitted or top-dose-only effect, or another doubt; inactive = no such curve, though single readings can be large or run the other way;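 note: potency is the fitted concentration of half-maximal effect; 0% = wells with enzyme and -100% = buffer wells without enzyme; nearly all actives have a fitted effect of over 50% in size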
Target sequence (B2RXH2 1-337 limits assumed): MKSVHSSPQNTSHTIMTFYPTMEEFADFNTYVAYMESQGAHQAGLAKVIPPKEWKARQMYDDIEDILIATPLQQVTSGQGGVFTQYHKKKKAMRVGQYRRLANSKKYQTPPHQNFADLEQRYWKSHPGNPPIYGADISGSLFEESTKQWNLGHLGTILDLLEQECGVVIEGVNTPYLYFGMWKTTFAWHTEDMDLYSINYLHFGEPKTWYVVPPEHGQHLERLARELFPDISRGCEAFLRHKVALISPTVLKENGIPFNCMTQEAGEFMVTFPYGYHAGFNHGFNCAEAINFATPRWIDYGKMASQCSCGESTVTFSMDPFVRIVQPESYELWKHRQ
BAZ2B block: inhibitors of human BAZ2B bromodomain; Q9UIF8; AlphaScreen BAZ2B-H3K14Ac peptide displacement; Potency, µM (highest dose often 114 µM), inactives show at the top dose activity change, negative = inhibition, usual class: inhibitors; 360,000 tested, 4.4% active; note: potency is the fitted concentration of half-maximal effect; % is set by controls: 0 for no effect and ±100 for the full control effect; nearly all actives have a fitted effect of over 60% in size
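AlphaScreen luminescence quantifies BAZ2B engagement of H3K14Ac peptide; the protein and biotinylated peptide are both at 50 nM final, buffer PBS pH 7.4 with 0.01% Tween-20, all steps at room temperature.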
L3MBTL1 inh: blocks human L3MBTL1. Q9Y468. AlphaScreen L3MBTL1–H3K9me1 peptide binding. Potency, µM (highest dose often 57.1 µM), inactives show at the top dose activity, negative = inhibition, usual class: inhibitors. 230,000 tested, 0.66% active; note: potency is the fitted concentration of half-maximal effect; % is set by controls: 0 for no effect and ±100 for the full control effect; nearly all actives have a fitted effect of over 60% in size
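L3MBTL1 (50 nM) pre-complexed 30 min with biotinylated H3(1-15)K9me1 peptide (75 nM), then compounds added for 30 min at room temperature; AlphaScreen streptavidin donor/nickel chelate acceptor beads (10 ug/mL final) read after 30 min dark incubation.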
PI5P4K alpha inh: blocks human PI5P4K alpha kinase activity. PI5P4Kalpha enzyme, ADP-Glo luminescence, 60 min; stronger effect = lower value. max response, %. 330,000 tested, 1.2% active; active = max response of -50% or lower; inconclusive = between -30% and -50%; inactive = -30% or higher; note: value at the top dose of about 77 µM; % is set by controls: 0 for no effect and ±100 for the full control effect
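qHTS, 1536-well: enzyme/substrate mix, compound by pin tool, 5 microM ATP final; RT 60 min; ADP-Glo reagents 1 (45 min) then 2 (30 min); luminescence.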
HP1b binding inh: inhibitors of HP1-beta chromodomain binding to methylated histone tails. AID 540317. AlphaScreen HP1-beta / biotin-H3K9me3 peptide binding. 390,000 tested, 0.56% active. Potency, µM (series often up to 114 µM), for the others: at the top dose activity change, negative = inhibition, usual class: inhibitors; note: potency is the fitted concentration of half-maximal effect; nearly all actives have a fitted effect of over 70% in size
Target sequence (P83916 whole entry, looked up): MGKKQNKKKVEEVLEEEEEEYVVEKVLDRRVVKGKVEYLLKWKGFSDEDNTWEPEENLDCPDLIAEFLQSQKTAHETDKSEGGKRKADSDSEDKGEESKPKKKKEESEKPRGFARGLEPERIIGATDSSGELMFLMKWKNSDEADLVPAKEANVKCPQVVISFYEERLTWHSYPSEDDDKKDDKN
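AlphaScreen: HP1-beta (50 nM) preformed 30 min with biotin-H3(1-18)K9me3 peptide (50 nM) in PBS pH 7.4, 0.01% Tween-20. Compound added for 30 min at RT, then streptavidin donor/nickel chelate acceptor beads (10 ug/mL) for 30 min.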
An asterisk follows results filed as active; ? = inconclusive; nt = no result shown; [ ] = dose if it differs, or a comment. Unless noted, calls come from the whole dose curve; as a rule, active = well fitted inhibition curve with a large enough effect; inconclusive = small, poorly fitted or top-dose-only effect; inactive = no such curve, though single readings can be large or run the other way.

SMILES	JMJD2A Tudor inh	KDM4E inh	BAZ2B block	L3MBTL1 inh	PI5P4K alpha inh	HP1b binding inh
Cc1ccc2nc(Cn3cc(C(F)(F)F)ccc3=O)cc(=O)n2c1	-15.1%	?	-28.7%	2.2%	2.7	?
COC(=O)COc1ccc(C2C(C(=O)OC)=C(C)NC3=C2C(=O)c2ccccc23)cc1OC (configuration not stated)	?	nt	25.1µM*	nt	nt	?
Cc1ccc(-c2csc(NC(=O)c3cccc(C)c3)c2C(=O)O)cc1	0.4%	nt	nt	nt	?	17.2%
CCc1ccc(S(=O)(=O)Nc2cc(SCC(=O)O)c(O)c3ccccc23)cc1	22.4µM*	?	?	?	?	?
CC(CCC(=O)O)C1CCC2C3CC[C@@H]4CCCC[C@@]4(C)C3CC[C@@]12C (some centres not stated)	nt	-3.2%	nt	nt	nt	nt
CCN(CC)CCOC(=O)/C=C/c1ccccc1OC	-10.8%	?	0.1%	4.8%	4.4	40.3%
Cc1ccc(NNC(=O)c2ccno2)cc1C	79.4µM*	7.0%	1.0%	4.8%	-9.1	-3.4%
O=C(Nc1cc([N+](=O)[O-])ccc1O)c1cccc(C(=O)Nc2cc([N+](=O)[O-])ccc2O)c1	?	nt	50.1µM*	-5.6%	-24.2	-24.3%
Cc1ccc(-c2cc(-c3ccc(F)cc3)c(C#N)c(N)n2)o1	39.8µM*	-6.1%	-26.5%	15.1%	-67.2*	16.0%
O=C(CN1CCN(Cc2ccccc2)CC1)N1CCCc2ccccc21	4.47µM*	nt	20µM*	nt	1.6	?
Cc1cc(-c2cccs2)c(C#N)c(=S)[nH]1	7.94µM*	?	-20.3%	-0.8%	-7.0	20.1%
CC(=O)Nc1ccc(C(=O)N2CCCc3ccccc32)cc1	4.1%	nt	-22.4%	4.4%	5.0	17.0%
Cc1csc(CNc2ncnc3ccc(-c4ccc5c(c4)OCO5)cc23)c1	-14.4%	nt	2.9%	4.6%	nt	77.4%
NC(Cc1ccc(F)cc1)c1csc(Nc2ccc(C(F)(F)F)cn2)n1 (configuration not stated)	nt	nt	nt	nt	12.8	nt
O=C(NC(=S)Nc1ccc(N2CCOCC2)cc1)c1ccc(Cl)cc1	-10.6%	0.6%	-0.3%	-3.8%	8.9	-12.1%
COc1ccc2c(c1)-c1nc(/N=C/c3c(O)ccc4ccccc34)sc1CC2	39.8µM*	?	?	-19.9%	-6.1	?
Cc1ccc(-c2c3c(nc4sc(C(N)=O)c(N)c24)CCCC3)o1	-18.1%[57.1 µM]	-12.0%	?	-3.4%	2.0	12.6%
CCN(CC)c1ccc(/C=N/NC(=O)c2ccoc2C)c(O)c1	-4.4%[11.4 µM]	11.2µM*	0.0%	-14.1%	0.8	31.1%
COc1ccc(NC(=O)CSc2nc(-c3ccc(OC)cc3)[nH]c2-c2ccc(OC)cc2)cc1	-23.6%	nt	-4.0%	nt	nt	13.0%
CN(Cc1ccc(Br)cc1)CC(O)COc1cccc(Br)c1 (configuration not stated)	5.01µM*	nt	79.4µM*	nt	30.0	?
Cc1ccc(N2C(=O)CN(Cc3ccccc3)C2=S)cc1C	7.8%	nt	12.4%	nt	7.0	45.1%
COc1ccc([N+](=O)[O-])cc1NC(=O)C(C)OC(=O)C1CCC1 (configuration not stated)	-10.3%	nt	-0.9%	0.2%	1.3	9.2%
Cc1cccnc1NC(=S)NCCc1ccccc1	20µM*	?	35.5µM*	-23.7%	-19.5	?
COc1ccc(S(=O)(=O)NCCN2CCOCC2)cc1Br	-2.4%	nt	-7.3%	nt	-3.5	24.1%
Cc1cc(C)c2c(c1)c(C)cc1nnc(SCC(=O)c3cccs3)n12	?	5.2%	0.9%	2.5%	-0.4	5.7%
SMILES	JMJD2A Tudor inh	KDM4E inh	BAZ2B block	L3MBTL1 inh	PI5P4K alpha inh	HP1b binding inh
COc1ccc(-n2c(=O)c3c4c(sc3n(CC(N)=O)c2=O)CCCCC4)cc1	-20.1%	5.6%	-4.2%	nt	-0.5	34.8%
c1cnn(Cc2cnc(N3CCOCC3)s2)c1	-20.3%	0.4%	-16.9%	-10.5%	0.6	38.1%
CCc1ccccc1NC(=O)Cn1nnc(C(=O)NCc2ccco2)c1N	-14.0%	nt	nt	nt	nt	9.7%
O=C(Nc1cccc(C(F)(F)F)c1)c1cc(CN2CCOCC2)on1	-4.7%	nt	-2.8%	nt	nt	23.7%
CC#C[C@]1(O)CC[C@H]2[C@@H]3CCC4=CC(=O)CCC4=C3[C@@H](c3ccc(N(C)C)cc3)C[C@@]21C	15.8µM*	-9.5%	12.6µM*	?	3.1	?
O=C(Nc1ccc2nc3n(c(=O)c2c1)CCCCC3)C(=O)N1CCN(c2ccccc2F)CC1	35.5µM*	nt	15.4%	nt	-14.4	3.2%
COCCCN(C(=O)c1cc2c(s1)CCC2)c1c(N)n(Cc2ccccc2)c(=O)[nH]c1=O	-26.9%	-10.2%	?	?	?	0.9%
Cn1c(CCc2nc3ccccc3[nH]2)n[nH]c1=S	7.94µM*	-21.8%	0.3%	nt	-10.4	16.7%
CCCN(CCC)C(=O)CSc1nnc2cc(C)c3cc(C)cc(C)c3n12	15.8µM*	nt	-20.4%	nt	nt	43.5%
COc1ccc(NC(=O)CN2CCN(c3ccccc3F)CC2)cc1	-1.2%	1.0%	-23.8%	-3.5%	3.5	26.2%
Cc1ccc(NC(=O)COc2ccc(Br)cc2C)cc1	0.7%	-3.7%	-1.8%	18.8%	9.2	23.5%
COCCn1c(-c2ccco2)csc1=Nc1cccnc1	89.1µM*	-10.0%	?	nt	nt	-11.2%
Nc1ccc(-c2c3ccc(=O)cc-3oc3cc(O)ccc23)c(C(=O)O)c1	-15.0%	nt	-1.2%	?	-9.6	-2.0%
Cc1c(C=Nc2ccc(S(=O)(=O)CCO)cc2)c(O)[nH]c(=O)c1C#N	-10.1%	nt	nt	nt	-77.7*	52.4%
COc1cc2nc(N(CCCN(C)C)C(=O)c3ccc(S(=O)(=O)N4CCc5ccccc54)cc3)sc2cc1OC	50.1µM*	nt	?	-5.0%	-25.2	?
C=CCSc1nnc(C)c(/C=C/Nc2ccc(Cl)cc2)n1	39.8µM*	-12.8%	-20.9%	-3.6%	?	-8.6%
O=C(O)CCc1ccc(-c2cccs2)n1Cc1ccco1	?	?	50.1µM*	nt	nt	4.9%
CCCS(=O)(=O)N1CC(=O)N(c2ccc(C)cc2C)C(C)(C(=O)NC2CCCCCC2)C1 (configuration not stated)	-13.5%	nt	-0.3%	nt	nt	17.4%
Cc1c(Cl)cccc1NC(=O)Cn1c(CCC(=O)O)ccc1-c1ccc(Cl)cc1	35.5µM*	nt	56.2µM*	-1.4%	-10.5	?
CC(=O)Nc1ccc(SCC(=O)c2cc(C)n(-c3ccccc3F)c2C)cc1	?	-17.4%	44.7µM*	-4.5%	0.3	-29.9%
CCc1cnc2c(c1SCC(=O)Nc1ccc(OC)c(OC)c1)c(=O)n(C)c(=O)n2C	-3.2%	nt	-7.7%	nt	nt	26.7%
